# From PubChem BioAssay AID1490 (National Center for Advancing Translational Sciences (NCATS), 2009)
# Several values for one entry are separate records, joined by “and”; a condition that tells them apart may be missing. Equal values may be shown once. The campaign covered roughly 310,000 compounds. About 11,000 (3.5%) were called active. Not shown: some 4% with an inconclusive outcome. For the sample, actives were picked, then their nearest neighbours and some compounds at random. Unmarked numbers belong to inactive results. Calls follow the shape of the dose curve; as a rule, active = well fitted inhibition curve with a large enough effect; inconclusive = small, poorly fitted or top-dose-only effect, or another doubt; inactive = no such curve, though single readings can be large or run the other way.
# Target: 4'-phosphopantetheinyl transferase ffp (Bacillus subtilis) (UniProt Q9F4F7)
# Test: qHTS Assay for Inhibitors of Bacillus subtilis Sfp phosphopantetheinyl transferase (PPTase);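 also: the enzyme is Sfp with the accession as filed and its product quenches rhodamine fluorescence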;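 as to largest response in the series, negative = inhibition: 0% = enzyme reaction without inhibitor and -100% = no enzyme wells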
# Conditions: Biochemical Sfp PPTase activity
# How it was run: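 Step 1, compound plus 15 nM Sfp-PPTase, 15 min, room temperature. Step 2, add rhodamine-CoA (5 uM) and BHQ-2-YbbR (12.5 uM). Step 3, read 525/598 nm fluorescence at 0 and 30 min.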
# Potency is read from the fitted curve at half-maximal effect.
Compound,"largest response in the series, negative = inhibition",Potency
C#CCOc1ccc(/C=C2/C(=O)NN(c3ccccc3)C2=O)cc1OC,8.7%,–
O=C(CN1CCN(c2cccc(Cl)c2)CC1)Nc1ccc(S(=O)(=O)N2CCOCC2)cc1,13%,–
O=C(CNC(=O)C(c1ccccc1)c1ccccc1)N/N=C\c1ccc2c(c1)OCO2,-10.2%,–
CCSc1nc2sc3c(c2c(=O)[nH]1)CC(C)(C)OC3,1.72%,–
COc1cccc(NC(=O)CN(C)C(=O)c2ccccc2CCc2ccccc2)c1,4.61%,–
Cc1ccc(NS(=O)(=O)c2ccc3c(c2)oc(=O)n3C)c(C)c1,5.37%,–
CCCn1nc(NC(=O)C(C)C)c2cc3cc(OC)ccc3nc21,4.66%,–
CCN1CCN(C(c2cccnc2)c2cc(Cl)c3cccnc3c2O)CC1 (centres undefined),–,39.8 µM (active)
COc1ccc(N(C(=O)c2cccnc2)S(=O)(=O)c2ccc3c(c2)n(C)c(=O)n3C)cc1,20.5%,–
COc1cccc(OCc2cc(C(=O)N3CCN(C(=O)c4ccco4)CC3)no2)c1,10.6%,–
CCCCOC(=O)Cn1c(=O)n(CC(=O)OCCCC)c2cc(C)ccc21,7.32%,–
Cc1cc(C)nc(S/C=C/C(=O)c2ccccc2)n1,–,20 µM (active)
O=C(N/N=C/c1cc2c(cc1Br)OCO2)C1COc2ccccc2O1 (centres undefined),0.904%,–
O=C1CC(N2CCN(c3ccc(F)cc3)CC2)C(=O)N1c1ccccc1 (centres undefined),0.505%,–
Cc1cc(C)n(-c2ccc(Cl)c(C(=O)O)n2)n1,-14.9%,–
CC(CN1CCOCC1)OC(=O)c1ccc(C(C)(C)C)cc1 (centres undefined),-0.906%,–
Oc1c(Cl)cc(Cl)cc1/C=N/c1ncn[nH]1,-2.74%,–
CCOC(=O)C1(Cc2ccccc2C)CCCN(S(C)(=O)=O)C1 (centres undefined),-1.45%,–
COc1cccc(Cn2cc(/C=N/NC(=O)c3cc(O)cc(O)c3)c3ccccc32)c1,-18.5%,–
CC1CCN(S(=O)(=O)c2ccc(NC(=O)C3CC(=O)N(c4ccccc4)C3)cc2)CC1 (centres undefined),6.28%,–

Compound,"largest response in the series, negative = inhibition",Potency
Cc1ccsc1-c1cc(C(=O)O)c2c(ccc3ccccc32)n1,5.93%,–
Cc1n[nH]c(C)c1S(=O)(=O)N1CCCC(C(=O)Nc2ccc(Br)cc2)C1 (centres undefined),15.6%,–
CCC1S/C(=N/N=C/c2ccco2)NC1=O (centres undefined),3.46%,–
Cc1nonc1C1CCCN1C(=O)c1cc(COc2cccc(C(F)(F)F)c2)on1 (centres undefined),14.2%,–
Cn1c(CC(=O)Nc2ccc(F)cc2)nnc1SCC(=O)NC1CCCCC1,16%,–
CCC(C(=O)OC)n1cnc2scc(-c3ccc(C)cc3)c2c1=O (centres undefined),6.01%,–
Cc1ccc(-c2n[nH]c(=S)n2/N=C/c2cc3c(cc2[N+](=O)[O-])OCO3)cc1,-22.6%,–
COc1ccccc1NC(=O)CSc1nnc(-c2ccoc2C)n1CCc1ccccc1,-0.913%,–
CCOCc1nnc(NC(=O)CCC2CCCCC2)s1,18.1%,–
C/C=C(/C)C(=O)Nc1cccc(C2=NOC3(C2)C[C@@H](C(N)=O)N(C(=O)C2(C)CC2)C3)c1 (some centres undefined),-3.68%,–
CCCS(=O)(=O)Nc1ccc(-c2cn3c(n2)SCC3)cc1,-22.5%,–
Fc1ccccc1COc1ccccc1CNCc1ccncc1,-8.76%,–
CCCn1nnnc1NCc1ccc(OC)cc1,10.3%,–
N=c1c2c3c(sc2ncn1N)CCCC3,13.2%,–
O=C(CN1CCCCCC1)Nc1ccc(Br)cc1[N+](=O)[O-],-3.46%,–
N[C@@H](Cc1ccccc1)C(=O)N1CCC(C(=O)NCC(=O)Nc2ccc(F)cc2)CC1,-3.37%,–
CCc1cc(=O)oc2c(C)c(OCC(=O)N3CC[C@@]4(O)CCCC[C@H]4C3)ccc12,6.44%,–
Cc1nc2ccccc2n1CC(O)c1ccccc1 (centres undefined),2.21%,–
Cc1cc(N(C)C)nc(Cl)n1,-4.8%,–
O=C(Nc1ccc(O)cc1)c1ccccc1O,-1.36%,–

Compound,"largest response in the series, negative = inhibition",Potency
CC(C)[C@H](NC(=O)N1CCn2c1nc1ccccc12)C(=O)NCCc1ccccc1,3.48%,–
Cc1ccc(Cn2c(C)nc3c(c2=O)c2nc4ccccc4nc2n3Cc2ccco2)cc1,18.1%,–
Cc1cccc(C(=O)NCC(=O)OCC(=O)N2CC3(C)CC2CC(C)(C)C3)c1 (centres undefined),-0.692%,–
C#CCOc1ccccc1/C=C1/C(=O)ON=C1C,–,50.1 µM (active)
CCOC(=O)c1c(-n2cnnn2)sc(C)c1C,–,35.5 µM (active)
CCOC(=O)CSc1nccc(N(C)C)c1C#N,-4.04%,–
COC(=O)c1ccc(CNC(=O)c2ccc3oc(C(C)C)nc3c2)cc1,14.1%,–
C=CCOC(=O)NC(c1ccc(F)c(F)c1)C(C(=O)COC)C(=O)OC (centres undefined),-7.09% and 12.8%,–
CCN(CC)S(=O)(=O)c1cccc(-c2n[nH]c(=S)n2/N=C/c2ccc(C(=O)OC)cc2)c1,–,50.1 µM (active)
Cc1ccc(OCC(=O)Nc2nnc(-c3ccco3)s2)cc1,–,79.4 µM (active)
C[C@@H](NC(=O)OC(C)(C)C)c1nnc(S(=O)(=O)Cc2ccccc2)o1,–,22.4 µM (active)
CCn1c(CNc2ccc(OC)cc2)nnc1SCC(=O)c1ccc(OC)cc1,–,28.2 µM (active)
Cc1cc(NS(=O)(=O)c2ccc(NC(=O)C(C)Oc3cccc(C)c3C)cc2)nc(C)n1 (centres undefined),8.85%,–
CCOC(=O)C1CCN(S(=O)(=O)c2c(C)noc2C)CC1,0.623%,–
COC(=O)Nc1ccc(S(=O)(=O)Nc2cc(OC)nc(OC)n2)cc1,-10.4%,–
Cc1cc(=O)oc2c1ccc1ccccc12,3.98%,–
Cc1cc(Nc2ccccc2)n(C(=O)c2ccc(N)cc2)n1,-8.73%,–
CN(C)S(=O)(=O)c1cccc(-c2nn(-c3ccccc3)cc2/C=C2\SC(=S)N(CC(=O)O)C2=O)c1,–,56.2 µM (active)
S=C(NCc1ccco1)Nc1ccc2c(c1)OCCO2,–,28.2 µM (active)
